From PubChem BioAssay (EPA / NIEHS)
Where “and” joins values, the source holds several entries; their conditions need not be identical. Equal entries are not always repeated. Inconclusive results are not listed. A structure can be active in one record and inactive in another. Calls of active or inactive are those of the source. Rule for the calls: active = hit-call score of the fitted dose curve at least 0.9, where 1 is the maximum; inconclusive = response in the unintended direction; inactive = score below 0.9.

Tests used:
[1] = target: Cellular tumor antigen p53 (Homo sapiens) (UniProt P04637); experiment: TOX21_p53_BLA_p3_ratio: Tox21 HCT-116 p53 Agonism Beta-lactamase Assay, Ratio, Phase 3 (AID 2283596)
Chain of Cellular tumor antigen p53 (Homo sapiens) (P04637 whole entry, looked up): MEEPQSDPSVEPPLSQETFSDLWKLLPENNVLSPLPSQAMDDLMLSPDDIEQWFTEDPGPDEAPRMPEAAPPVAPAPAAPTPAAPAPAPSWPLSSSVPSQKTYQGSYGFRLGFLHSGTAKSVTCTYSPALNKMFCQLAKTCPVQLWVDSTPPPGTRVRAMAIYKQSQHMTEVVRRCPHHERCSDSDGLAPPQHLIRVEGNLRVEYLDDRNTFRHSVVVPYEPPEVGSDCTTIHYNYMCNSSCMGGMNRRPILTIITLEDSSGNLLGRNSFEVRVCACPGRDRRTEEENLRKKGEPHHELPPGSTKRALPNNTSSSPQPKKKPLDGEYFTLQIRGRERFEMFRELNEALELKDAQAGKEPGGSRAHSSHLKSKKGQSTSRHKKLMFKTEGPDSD
Method in brief: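 Cells were seeded at 4000/well, rested 5 h at 37C, then dosed with DMSO compound solutions (217-fold dilution) for 16 h. CCF4-AM substrate was loaded for 2 h at room temperature, and the 460/530 nm emission ratio was fitted for gain of signal versus DMSO.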

[2] = TOX21_p53_BLA_p4_viability: Viability Assessment in the Tox21 HCT-116 p53 Agonism Beta-lactamase Assay, Phase 4 (AID 2283597);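 note: hits lower the luminescence signal meaning cytotoxicity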
Method in brief: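 ATP content by CellTiter-Glo luminescence, 30 min RT, read after the beta-lactamase ratio step. Cells: HCT116, 4000/well, compound added after 5 h, exposure 16 h at 37C. Signal loss = reduced viability.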

[3] = target: Cellular tumor antigen p53 (Homo sapiens) (UniProt P04637); experiment: TOX21_p53_BLA_p5_ratio: Tox21 HCT-116 p53 Agonism Beta-lactamase Assay, Ratio, Phase 5 (AID 2283599)
Method in brief: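 HCT-116 p53-bla cells (4000/well) plated 5 h, dosed with compound (217-fold DMSO dilution) for 16 h at 37 C; CCF4-AM substrate 2 h at room temperature. Activity is the 460/530 nm emission ratio (405 nm excitation), fitted in gain-of-signal direction versus DMSO.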

[4] = TOX21_p53_BLA_p5_viability: Viability Assessment in the Tox21 HCT-116 p53 Agonism Beta-lactamase Assay, Phase 5 (AID 2283600)
Method in brief: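 ATP luminescence (CellTiter-Glo, 30 min, RT) served as the viability read-out, with loss of signal indicating cytotoxicity. Compounds in DMSO were pinned at a 217-fold dilution onto 4000 cells/well and incubated 16 h, 37C.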

[5] = target: Cellular tumor antigen p53 (Homo sapiens) (UniProt P04637); experiment: TOX21_p53_BLA_p4_ratio: Tox21 HCT-116 p53 Agonism Beta-lactamase Assay, Ratio, Phase 4 (AID 2283601)
Method in brief: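 HCT-116 p53 beta-lactamase reporter cells (4000/well) preincubated 5 h, then compound (217-fold dilution of DMSO stock) for 16 h at 37C. CCF4-AM substrate added 2 h at room temperature; 460/530 nm emission ratio fitted upward versus DMSO.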

| SMILES | outcome [1] | AC50 [2] | outcome [2] | AC50 [3] | outcome [3] | AC50 [4] | outcome [4] | outcome [5] | AC50 [5] | AC50 [1] |
| --- | --- | --- | --- | --- | --- | --- | --- | --- | --- | --- |
| C=C1CC[C@H](O)C/C1=C/C=C1\CCC[C@]2(C)[C@@H]([C@H](C)/C=C/[C@H](C)C(C)C)CC[C@@H]12 | inactive | 45.8 µM (active) | inactive | 70.5 µM (active) | inactive | 79.6 µM (active) | inactive | inactive |  |  |
| N[C@@H](Cc1cc(I)c(Oc2cc(I)c(O)c(I)c2)c(I)c1)C(=O)O | inactive | 37 µM (active) | inactive | 39.3 µM (active) |  |  | inactive | inactive | 39.8 µM (active) |  |
| CC(=O)C1(C)CC2=C(CCCC2(C)C)CC1C (stereo unspecified) | inactive |  | inactive |  | inactive |  | inactive | inactive |  |  |
| CN(C)C(=O)Nc1ccc(Oc2ccc(Cl)cc2)cc1 | inactive |  | inactive |  | inactive |  | inactive | inactive |  |  |
| c1ccc2cc(Nc3ccc(Nc4ccc5ccccc5c4)cc3)ccc2c1 | inactive |  | inactive |  | inactive |  | inactive | inactive |  | 73.5 µM (active) |
| CCc1ncc(C)[nH]1 | inactive |  | inactive |  | inactive |  | inactive | inactive |  |  |
| ON=C1CCCCC1 | inactive |  | inactive |  | inactive |  | inactive | inactive |  |  |
| NCCNc1cccc2ccccc12 | inactive |  | inactive |  | inactive |  | inactive | inactive |  |  |
| Cc1ccc(S(=O)(=O)Oc2ccc(N=Nc3ccc(-c4ccc(N=Nc5c(O)ccc6cc(S(=O)(=O)O)cc(S(=O)(=O)O)c56)c(C)c4)cc3C)cc2)cc1 | inactive |  | inactive |  | inactive |  | inactive | inactive |  |  |
| CSc1c(Cl)c(Cl)c(Cl)c(Cl)c1Cl | inactive |  | inactive |  | inactive |  | inactive | inactive |  |  |
| NC(=S)NNC(N)=S | inactive |  | inactive |  | inactive |  | inactive | inactive |  |  |
| C#CC(C)N(C)C(=O)Nc1ccc(Cl)cc1 (stereo unspecified) | inactive |  | inactive |  | inactive |  | inactive | inactive |  |  |
| CCOc1ccc(NC(=O)CC(C)O)cc1 (stereo unspecified) | inactive |  | inactive |  | inactive |  | inactive | inactive |  |  |
| OCc1ccc(Cl)cc1Cl | inactive |  | inactive |  | inactive |  | inactive | inactive |  |  |
| CCCC(C)=O | inactive |  | inactive |  | inactive |  | inactive | inactive |  |  |
| CC(C)=CCCC(C)CCOC=O (stereo unspecified) |  |  | inactive |  | inactive |  | inactive | inactive |  | 69.8 µM (active) |
| C[C@H](CCC(=O)NCC(=O)O)[C@H]1CC[C@H]2[C@@H]3[C@H](O)C[C@@H]4C[C@H](O)CC[C@]4(C)[C@H]3C[C@H](O)[C@]12C | inactive |  | inactive |  | inactive |  | inactive | inactive |  |  |
| CCCCCCCCC=CCCCCCCCC1=NCCN1CCO |  | 86.4 µM (active) |  |  | inactive |  | inactive |  | 87.8 µM (active) | 87.1 µM (active) |
| Nc1ccc(N)c2c1C(=O)c1ccccc1C2=O | inactive |  | inactive |  | inactive |  | inactive |  | 13 µM (active) |  |
| [O-]n1ccccc1=S.[O-]n1ccccc1=S.[Zn+2] |  | 15.4 µM (active) [middle of 4 runs] |  | 24.8 µM (active) [middle of 4 runs] |  | 19.1 µM (active) [middle of 4 runs] |  |  | 21.1 µM (active) [middle of 4 runs] | 35.7 µM (active) [middle of 4 runs] |
| O=C(Nc1ccc2c(c1)Cc1ccccc1-2)C(F)(F)F | inactive |  | inactive |  | inactive |  | inactive | inactive |  |  |
| CC(C)CC(C)CC(O)CC(C)C (stereo unspecified) | inactive |  | inactive |  | inactive |  | inactive | inactive |  |  |
| IC(I)I | inactive |  | inactive |  | inactive |  | inactive | inactive |  |  |
| O=C1NC2NC(=O)NC2N1 (stereo unspecified) | inactive |  | inactive |  | inactive |  | inactive | inactive |  |  |
| CCCSc1ccc2nc(NC(=O)OC)[nH]c2c1 |  |  | inactive | 373 nM (active) and 193 nM (active) |  |  | inactive |  | 339 nM (active) and 175 nM (active) | 394 nM (active) and 199 nM (active) |
| CN1C(=O)c2ccccc2C1=O | inactive |  | inactive |  | inactive |  | inactive | inactive |  |  |
| C=CC(=O)OCCCC | inactive |  | inactive |  | inactive |  | inactive | inactive |  |  |
| CCCCCCCCCC(C)C=O (stereo unspecified) | inactive |  | inactive |  | inactive |  | inactive | inactive |  |  |
| C1=CC2C3C=CC(C3)C2C1 (stereo unspecified) | inactive |  | inactive |  | inactive |  | inactive | inactive |  |  |
| CC1(C)C2=CCCC(C)(C)[C@]23CC[C@H]1C3 | inactive |  | inactive |  | inactive |  | inactive | inactive |  |  |
